Measured values published in the supplement of paper PMC3334620.
In all, about 33,000 sequences were measured (“E-score (-0.5 to 0.5)”: median about -0.01, highest 2% from about 0.26 on). The sample holds the highest values, similar sequences and a random draw of the others, so the mix is not that of the screen.

biological target: Ste12 (UniProt P13574); assay: PBM E-score (8-mer binding enrichment) (E-score (-0.5 to 0.5)); higher = stronger / more preferred TF binding; details: protein concentration: 200 nM; construct: GST-DNA-binding domain
Sequence of UniProt P13574 (P13574 whole entry, the tested form may be a part): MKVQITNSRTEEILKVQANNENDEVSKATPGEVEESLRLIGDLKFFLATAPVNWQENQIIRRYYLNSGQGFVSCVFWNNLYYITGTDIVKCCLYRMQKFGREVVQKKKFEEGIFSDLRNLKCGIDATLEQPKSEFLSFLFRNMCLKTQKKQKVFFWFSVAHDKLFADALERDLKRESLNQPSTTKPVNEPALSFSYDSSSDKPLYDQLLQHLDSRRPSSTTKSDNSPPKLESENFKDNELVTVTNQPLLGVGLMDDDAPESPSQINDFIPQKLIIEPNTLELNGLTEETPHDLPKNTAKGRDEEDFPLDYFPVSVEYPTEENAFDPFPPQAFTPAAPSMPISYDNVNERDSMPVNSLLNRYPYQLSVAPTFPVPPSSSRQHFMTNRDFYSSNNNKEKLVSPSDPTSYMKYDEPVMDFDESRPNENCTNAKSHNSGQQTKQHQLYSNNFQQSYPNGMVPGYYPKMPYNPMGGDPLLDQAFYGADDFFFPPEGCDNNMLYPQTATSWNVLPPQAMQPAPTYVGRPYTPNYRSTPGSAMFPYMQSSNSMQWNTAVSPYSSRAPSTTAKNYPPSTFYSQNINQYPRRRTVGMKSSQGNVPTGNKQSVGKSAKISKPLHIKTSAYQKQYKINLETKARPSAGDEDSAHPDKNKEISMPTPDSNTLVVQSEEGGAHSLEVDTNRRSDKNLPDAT
Procedure: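 Universal 'all 10-mer' protein binding microarrays (Agilent AMADID 015681) probed with GST-tagged S. cerevisiae TFs (full-length or DBD) made by in vitro transcription/translation (PURExpress), about 100-200 nM. Bound TF was detected with fluorescent anti-GST. Each ungapped 8-mer (which stands for itself and its reverse complement) is scored by the PBM enrichment score (E-score), a modified Wilcoxon-Mann-Whitney statistic from -0.5 to +0.5, computed with the Universal PBM Analysis Suite. Scale: above 0.35 generally sequence-specific binding.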

Sequence	PBM E-score
AGTTTCAC	0.338
AACAATTA	0.297
CAAAATTA	0.247
ACTAAACC	0.0959
ATTCGCGA	0.0844
CGGAAAAC	0.0342
ATGGAAAA	0.186
AAGAAAAC	0.275
GACTGTAA	-0.0138
CCTGAAAA	0.0508
GGAATCCC	0.0198
CATGTAAA	0.027
AGAAACAA	0.26
GGTCCAGA	-0.0878
ACATTTAG	-0.0629
CATTAAAG	0.034
CGAATTAG	0.095
ACGCGAGC	-0.151
CTCTGAAG	-0.104
CAAAAAAA	0.352
AATGTAAT	0.187
CCTAGAGC	-0.189

Sequence	PBM E-score
ATGTTTAG	0.214
TATTTCAA	0.282
TAAATTGA	0.288
AGTATATA	0.295
AAAAATAG	0.24
ACAACTGA	0.293
GCCAAAGA	-0.0779
ATTTAACA	0.181
ACGTTTTA	0.295
CCGAATTC	-0.00494
AAAACGAA	0.237
AATGTAAA	0.269
CACGCGTG	0.221
GAGTTTCA	0.407
AAACCCAA	0.349
GATATTGC	0.0418
CTTTAAAC	0.0682
ATGTCTCA	0.289
CCCTTGCG	-0.0882
TAGTGATA	-0.126
AAAACATT	0.28
ACGCTTGG	-0.293

Sequence	PBM E-score
TACCTGGA	-0.0387
CAGTTTCA	0.374
ATGATTGC	0.146
AAAATGAA	0.27
TTCTAAAA	0.292
GGGCCCCA	-0.146
ACGCTAGA	-0.209
CTACCACC	-0.102
ACAAATCA	0.0844
CCGAAACG	0.152
ACGACAGT	-0.147
AATTTTTA	0.283
AGATACAT	0.00257
AAAAATTC	0.224
CCCAGACC	-0.0973
CTGAAGGA	-0.0367
CGCTCTGA	0.0576
AACTTTCT	0.128
AAACACTT	0.12
AGTTTCTC	-0.0852
AGCAGGTG	-0.0318
ATGTCTAA	0.0254

Sequence	PBM E-score
ATGATACC	0.0159
CATGAAGA	-0.0377
CATGGGAA	-0.0149
ATAAAAAT	0.241
CACGAAAG	0.095
GGAAACAC	0.225
GAATTTAA	0.0395
ATGTTTCG	0.366
CACTTATG	0.00871
ACATGAAG	0.091
CCTGGTAG	-0.00862
AAGCGGTA	0.0316
TGTTTAAA	0.26
AAAAAGCC	0.229
ACGTGAAC	-0.226
AATTTTTC	0.181
CCATATCC	0.0086
AAAAGTAT	0.178
ATTCGAAG	-0.0567
GGCTGCTA	-0.037
ATGGGTTC	-0.094
AGCGCAAG	-0.0674

Sequence	PBM E-score
TCGTGAAA	0.177
CTTGAGAC	0.158
ACAATTAC	0.087
ATAATTTA	0.357
AATATCAC	0.107
ATTAAAGA	0.0703
AAGTTTTA	0.287
ACTATTAC	0.0443
ACGCCCAC	0.117
CTTGCGAC	-0.128
GCCAAATA	0.101
CGCTGGTA	-0.118
AAGTGGGC	-0.0304
GTCCAAAA	0.123
TGAATGAA	0.208
ACAGCCGT	-0.0628
GACGCACC	-0.00732
AACAACCG	0.0778
AGGTGATA	0.0763
AATCCAGC	-0.221
TATTAAGA	0.0777
